The values below come from PubChem BioAssay.

Assay [1] is described as follows: antimalarial activity against Dd2 strain (AID 2302;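 active = growth inhibition above 50% at the single 2 µM test dose, taken to imply half-maximal potency below 2 µM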;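 also: 0% = DMSO untreated growth and 100% = chloroquine plus artemisinin killed control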). The following applies: P. falciparum Dd2 in RBCs, LDH growth readout, 72 h; at 2 µM; active compounds read high.
Assay [2] can be described thus: HepG2 cytotoxicity, primary screen, cytotoxicity control for P. falciparum antimalarial project, cell-based, ATP luminescence (AID 2303;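 active = inhibition above 50%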;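 also: 0% = DMSO wells and 100% = digitonin-killed cells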). Particulars: HepG2 viability, 24-48 h, at 10 µM, active compounds read high.
Assay [3] concerns the target L-lactate dehydrogenase (Plasmodium falciparum (isolate CDC / Honduras)) (UniProt Q27743). The assay is described as follows: PfLDH activity inhibition – cell lysate, 3D7 strain, counter-screen for P. falciparum growth inhibition project (AID 2304).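 Also: 0% = vehicle and 100% = reference inhibitor.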 Particulars: P. falciparum 3D7 crude extract, LDH APAD/NBT absorbance; at 2 µM; active compounds read high. (Counterscreens check selectivity or assay interference.)

Assay [4] is described as follows: inhibition of 3D7 malaria parasite growth – strain 3D7 (AID 2306).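 Also: 0% = DMSO wells and 100% = chloroquine plus artemisinin control wells.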 Particulars: P. falciparum 3D7 erythrocytic growth, LDH absorbance, 72 h; at 2 µM; active compounds read high.
The target of assay [5] is Calcium-dependent protein kinase 1 (Plasmodium falciparum (isolate 3D7)) (UniProt P62344). The assay is described as follows: PfCDPK1 kinase inhibitors, biochemical, TCAMS library (AID 1159585; cut-off not given, nearly all actives have IC50 up to about 0.98 µM;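 also: inhibitors leave more ATP so luminescence rises with inhibition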). Particulars: recombinant PfCDPK1, Kinase-Glo ATP depletion luminescence. Background: In Kinase-Glo more light means more ATP remaining.
For assay [6], the target named is Plasmodium falciparum protein kinase 6 (PK6, PF3D7_1337100) (UniProt Q8IDW1). The experiment in a line: PfPK6 kinase inhibitors, biochemical, TCAMS library (AID 1159586). Particulars: recombinant PfPK6, Kinase-Glo ATP depletion luminescence.
Assay [7] addresses Protein kinase 7 (PK7), Plasmodium falciparum 3D7 (PF3D7_0213400) (UniProt Q7YTF7). The experiment in a line: inhibition of Plasmodium PK7 catalytic activity – biochemical, TCAMS antimalarial set, Kinase-Glo luminescence (AID 1159587). The following applies: recombinant PfPK7, Kinase-Glo ATP depletion luminescence.
The target of assay [8] is Calcium-dependent protein kinase 4 (Plasmodium falciparum (isolate 3D7)) (UniProt Q8IBS5). The assay is described as follows: PfCDPK4 kinase inhibitors, biochemical, TCAMS library (AID 1159588; cut-off not given, nearly all actives have IC50 up to about 0.91 µM). Particulars: recombinant PfCDPK4, Kinase-Glo ATP depletion luminescence.

The structures appear in SMILES notation. Unmarked numbers belong to inactive results. For some of these results: Potency and affinity values are given separately. The source made the active and inactive calls. Unless noted, no rule for the calls is given here.

Chain of Protein kinase 7 (PK7), Plasmodium falciparum 3D7 (PF3D7_0213400) (Q7YTF7 1-343): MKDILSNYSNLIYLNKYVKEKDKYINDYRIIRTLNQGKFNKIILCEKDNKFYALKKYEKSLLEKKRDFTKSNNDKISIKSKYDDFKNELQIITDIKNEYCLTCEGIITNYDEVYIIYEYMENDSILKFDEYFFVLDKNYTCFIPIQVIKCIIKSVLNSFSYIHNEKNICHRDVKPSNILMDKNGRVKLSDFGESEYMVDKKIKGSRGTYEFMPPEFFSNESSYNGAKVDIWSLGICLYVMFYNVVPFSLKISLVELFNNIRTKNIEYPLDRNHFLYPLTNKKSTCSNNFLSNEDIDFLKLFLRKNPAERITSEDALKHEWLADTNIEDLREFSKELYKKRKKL
Chain of Plasmodium falciparum protein kinase 6 (PK6, PF3D7_1337100) (Q8IDW1 1-305): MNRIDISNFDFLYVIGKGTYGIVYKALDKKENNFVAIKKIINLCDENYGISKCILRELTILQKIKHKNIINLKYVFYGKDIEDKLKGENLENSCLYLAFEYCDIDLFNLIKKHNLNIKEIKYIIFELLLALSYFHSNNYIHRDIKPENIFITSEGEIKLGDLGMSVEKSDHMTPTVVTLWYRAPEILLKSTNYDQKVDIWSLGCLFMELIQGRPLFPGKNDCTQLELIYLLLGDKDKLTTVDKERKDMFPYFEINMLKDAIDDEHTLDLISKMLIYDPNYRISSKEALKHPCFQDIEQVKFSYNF
Chain of Calcium-dependent protein kinase 1 (Plasmodium falciparum (isolate 3D7)) (P62344 whole entry, looked up): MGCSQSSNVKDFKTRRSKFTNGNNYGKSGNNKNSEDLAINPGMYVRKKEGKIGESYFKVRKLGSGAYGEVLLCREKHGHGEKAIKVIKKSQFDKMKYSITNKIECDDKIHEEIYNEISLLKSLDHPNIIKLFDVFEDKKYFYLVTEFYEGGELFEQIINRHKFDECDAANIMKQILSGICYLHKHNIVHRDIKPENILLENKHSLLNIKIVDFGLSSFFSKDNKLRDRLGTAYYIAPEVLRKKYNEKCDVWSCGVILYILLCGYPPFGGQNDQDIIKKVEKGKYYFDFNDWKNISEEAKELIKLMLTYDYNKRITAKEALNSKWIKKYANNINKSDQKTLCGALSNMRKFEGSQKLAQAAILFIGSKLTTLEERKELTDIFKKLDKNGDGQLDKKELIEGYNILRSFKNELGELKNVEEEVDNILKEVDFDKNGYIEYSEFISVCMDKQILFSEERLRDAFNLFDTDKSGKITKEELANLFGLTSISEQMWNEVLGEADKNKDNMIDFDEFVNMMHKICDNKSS
Chain of Calcium-dependent protein kinase 4 (Plasmodium falciparum (isolate 3D7)) (Q8IBS5 whole entry, looked up): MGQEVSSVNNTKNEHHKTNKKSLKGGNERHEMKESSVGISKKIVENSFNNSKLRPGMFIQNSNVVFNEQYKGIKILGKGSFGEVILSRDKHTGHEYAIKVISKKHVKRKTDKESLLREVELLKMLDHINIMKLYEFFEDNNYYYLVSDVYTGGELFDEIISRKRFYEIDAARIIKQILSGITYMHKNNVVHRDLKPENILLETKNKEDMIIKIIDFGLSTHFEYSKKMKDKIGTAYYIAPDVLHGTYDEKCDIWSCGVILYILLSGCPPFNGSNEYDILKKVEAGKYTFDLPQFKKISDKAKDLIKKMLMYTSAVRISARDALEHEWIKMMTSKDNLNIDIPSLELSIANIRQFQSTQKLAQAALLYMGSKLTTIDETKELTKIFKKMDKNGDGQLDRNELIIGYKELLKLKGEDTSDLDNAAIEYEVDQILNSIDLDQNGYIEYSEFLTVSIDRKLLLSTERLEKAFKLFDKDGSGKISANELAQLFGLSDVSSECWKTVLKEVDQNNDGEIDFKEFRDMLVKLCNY
Chain of L-lactate dehydrogenase (Plasmodium falciparum (isolate CDC / Honduras)) (Q27743 whole entry, looked up): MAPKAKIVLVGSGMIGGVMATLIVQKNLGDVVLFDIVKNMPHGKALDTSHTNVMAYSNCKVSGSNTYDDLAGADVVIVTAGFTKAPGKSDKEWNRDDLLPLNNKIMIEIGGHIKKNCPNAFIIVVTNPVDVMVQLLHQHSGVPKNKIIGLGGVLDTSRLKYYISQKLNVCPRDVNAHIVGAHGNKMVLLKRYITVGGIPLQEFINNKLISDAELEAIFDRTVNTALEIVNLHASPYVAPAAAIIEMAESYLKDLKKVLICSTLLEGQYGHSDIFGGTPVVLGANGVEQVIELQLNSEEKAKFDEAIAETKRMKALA

In the case of `COc1ccc(-c2ccc(NC(=O)c3cccc(Cl)c3)cc2)cc1CNC(C)C`, the growth inhibition in assay [1] was 88% (active); in assay [4], 100% (active). In addition, the inhibition (in general, the relative decrease from the control value, in per cent) was 26% in assay [2] and 1% in assay [3]. The result in assay [5], in assay [6], in assay [7] and in assay [8] was inactive.
Regarding `CS(=O)(=O)c1cc2c(Nc3ccc(N4CCOCC4)cc3)c(C(N)=O)cnc2cc1Br`, the growth inhibition in assay [1] was 89% (active); in assay [4] it was 101% (active). For the same compound, the inhibition is -18% in assay [2] and -2% in assay [3]. The result in assay [5], in assay [6], in assay [7] and in assay [8] was inactive.
For `CCNc1cc(C(=O)N[C@@H](Cc2ccccc2)[C@H](O)CNC(C)(C)CCCC(C)C)c(F)c(N2CCCS2(=O)=O)c1`, the growth inhibition in assay [1] is 97% (active); in assay [4] it was 98% (active). The inhibition was -2% in assay [2] and -4% in assay [3]. Moreover, the result in assay [5], in assay [6], in assay [7] and in assay [8] was inactive.
As to `CCN(Cc1ccccc1)C1CCN(Cc2cc(Br)ccc2O)CC1`, the growth inhibition in assay [1] and in assay [4] was 97% (active) throughout. Moreover, the inhibition in assay [2] is 6%; in assay [3], -1%. The result in assay [5], in assay [6], in assay [7] and in assay [8] was inactive.
For `Cc1nccn1CCNC(=O)CN1CCC2(CCC1=O)CC(=O)c1ccccc1O2` (stereo not given), the growth inhibition in assay [1] was 4%; in assay [4], 98% (active). Further, the inhibition is -7% in assay [2] and 7% in assay [3]. For the same compound, the outcome in assay [5], in assay [6], in assay [7] and in assay [8] was inactive.
On to `CN1CCCN(c2ccnc3cc4c(cc23)N(C(=O)c2ccc(Cl)cc2)CC4)CC1`, for which the growth inhibition is 0% in assay [1] and 100% (active) in assay [4]. Also, the inhibition in assay [2] was 0%; in assay [3], 4%. For the same compound, the outcome in assay [5], in assay [6], in assay [7] and in assay [8] was inactive.
On to `COc1ccc2nccc(N3CCC(NCCNCc4cc5c(cn4)OCCO5)C3)c2n1` (stereo not given), for which the growth inhibition is 3% in assay [1] and 99% (active) in assay [4]. Moreover, the inhibition in assay [2] is 8%; in assay [3], -3%. The outcome in assay [5], in assay [6], in assay [7] and in assay [8] was inactive.
Regarding `O=C(NC1CCN(Cc2ccccc2)CC1)c1cc(-c2cccnc2)nc2ccc(Cl)cc12`, the figures for the growth inhibition in assay [1] and in assay [4] were 26% and 97% (active), respectively. Also, the inhibition was -3% in assay [2] and 1% in assay [3]. Also, the outcome in assay [5], in assay [6], in assay [7] and in assay [8] was inactive.
For `COC(=O)c1ccc(CN2CCC(N(Cc3cccc(Oc4ccccc4)c3)S(=O)(=O)c3ccc(NC(C)=O)cc3)CC2)cc1`, the values for the growth inhibition in assay [1] and in assay [4] were 86% (active) and 82% (active), respectively. Moreover, the figures for the inhibition in assay [2] and in assay [3] were -1% and -6%, respectively. For the same compound, the result in assay [5], in assay [6], in assay [7] and in assay [8] was inactive.
Turning to `N#Cc1ccc(-c2ccc(C(=O)Nc3ccc4c(c3)CCN(C3CCC3)CC4)nc2)cc1`, the results for the growth inhibition in assay [1] and in assay [4] were 63% (active) and 99% (active), respectively. Moreover, the inhibition in assay [2] was 21%; in assay [3] it was 0%. Besides, the result in assay [5], in assay [6], in assay [7] and in assay [8] was inactive.
In the case of `CCCCCOc1ccc(C(=NC)N(CCCCC)CCCCC)c2ccccc12`, the figures for the growth inhibition in assay [1] and in assay [4] were 80% (active) and 96% (active), respectively. In addition, the inhibition in assay [2] is 70% (active); in assay [3], 3%. The result in assay [5], in assay [6], in assay [7] and in assay [8] was inactive.
For `COc1cc(SC)c(Br)cc1-c1nc2ccncc2[nH]1`, the growth inhibition in assay [1] is 9%; in assay [4], 91% (active). Further, the inhibition in assay [2] is 5%; in assay [3], -1%. For the same compound, the result in assay [5], in assay [6], in assay [7] and in assay [8] was inactive.
Consider `COc1ccc(CNCCc2cccs2)cc1-c1cccc(S(=O)(=O)NCCN2CCCC2)c1`, for which the figures for the growth inhibition in assay [1] and in assay [4] were 41% and 98% (active), respectively. The values for the inhibition in assay [2] and in assay [3] were 56% (active) and -1%, respectively. In addition, the outcome in assay [5], in assay [6], in assay [7] and in assay [8] was inactive.
As for `CC(C)N1CCC(N(Cc2ccc(-c3ccc(C(F)(F)F)cc3)cc2)C(=O)Cn2c(CCc3cccc(F)c3F)cc(=O)c3c2CCC3)CC1`, the growth inhibition in assay [1] is 62% (active); in assay [4] it was 100% (active). Moreover, the inhibition in assay [2] is 30%; in assay [3] it was -7%. The outcome in assay [5], in assay [6], in assay [7] and in assay [8] was inactive.
As for `O=C(Nc1cccc(CN2CCCN(Cc3cccc(O)c3)CC2)c1)c1ccc2ccccc2c1`, the growth inhibition in assay [1] is 42%; in assay [4] it was 97% (active). Besides, the inhibition was 21% in assay [2] and -4% in assay [3]. For the same compound, the outcome in assay [5], in assay [6], in assay [7] and in assay [8] was inactive.
Take `O=C1c2ccccc2-n2c1nc1ccccc1c2=O`: the growth inhibition was 80% (active) in assay [1] and 93% (active) in assay [4]. For the same compound, the figures for the inhibition in assay [2] and in assay [3] were 9% and 4%, respectively. Besides, the result in assay [5], in assay [6], in assay [7] and in assay [8] was inactive.
In the case of `CC1CN(Cc2ccc(-c3ccc(-c4nc5ccccc5[nH]4)cc3)cc2)CC(C)O1` (stereo not given), the growth inhibition in assay [1] is 96% (active); in assay [4], 98% (active). Also, the inhibition in assay [2] is 48%; in assay [3], 3%. Besides, the outcome in assay [5], in assay [6], in assay [7] and in assay [8] was inactive.
`COc1cc2nccc(Nc3cc(C)cc(O)c3)c2cc1OC`: the growth inhibition in assay [1] was -2%; in assay [4], 97% (active). Moreover, the results for the inhibition in assay [2] and in assay [3] were -6% and 0%, respectively. Moreover, the outcome in assay [5], in assay [6], in assay [7] and in assay [8] was inactive.
With `NC1CCN(Cc2cccc(-c3ccc(-c4nc5ccccc5[nH]4)cc3)c2)C1` (stereo not given), the growth inhibition is 58% (active) in assay [1] and 100% (active) in assay [4]. Further, the values for the inhibition in assay [2] and in assay [3] were 24% and -7%, respectively. The result in assay [5], in assay [6], in assay [7] and in assay [8] was inactive.
For `O=C(Nc1ccc(Cl)cc1)c1ccc(CN2CCCN(Cc3ccccc3)CC2)cc1`, the results for the growth inhibition in assay [1] and in assay [4] were 2% and 96% (active), respectively. For the same compound, the inhibition in assay [2] was 46%; in assay [3] it was 1%. For the same compound, the result in assay [5], in assay [6], in assay [7] and in assay [8] was inactive.
